According to the supplement of paper PMC6555819:

What was measured:
Assay in all cases: PBM binding z-score (relative to random genomic background probes); higher = stronger binding; sequences stand for … in GC…GCGATTGACAGCGTAGAATGAAGG
[1] = tested on: FXR:RXRa (NR concentration 270 nM, RXRa partner concentration 90 nM)
In short: (§1)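 For binding z-scores, the reference was random background probes on custom Agilent 4×180K protein-binding microarrays. These arrays were incubated 1 h with ligand-free nuclear receptor dimers in PBS pH 7.4, 2% milk, 0.02% Triton X-100, 1 mM DTT, 0.2 mg/mL BSA and 0.4 mg/ml salmon testes DNA. Fluorescence was scanned after antibody detection of each partner (one per run) and regression-normalized.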

[2] = tested on: LXRa:RXRa (NR concentration 270 nM, RXRa partner concentration 90 nM)
In short: as §1

[3] = tested on: LXRa homodimer (NR concentration 270 nM)
In short: as §1

[4] = tested on: LXRb:RXRa (NR concentration 270 nM, RXRa partner concentration 90 nM)
In short: as §1

[5] = tested on: LXRb homodimer (NR concentration 270 nM)
In short: as §1

[6] = tested on: PPARa:RXRa (NR concentration 270 nM, RXRa partner concentration 90 nM)
In short: as §1

[7] = tested on: PPARg:RXRa (NR concentration 180 nM, RXRa partner concentration 90 nM)
In short: as §1

[8] = tested on: PPARg:RXRa 270nM:90nM, anti-RXR (NR concentration 270 nM, RXRa partner concentration 90 nM)
In short: as §1

[9] = tested on: PPARg:RXRa 30nM:10nM, anti-RXR (NR concentration 30 nM, RXRa partner concentration 10 nM)
In short: as §1

[10] = tested on: PPARg:RXRa 90nM:30nM, anti-RXR (NR concentration 90 nM, RXRa partner concentration 30 nM)
In short: as §1

[11] = tested on: PPARg:RXRa DBDmut IVT, anti-RXR (DBD mutation: RXRa K156A/R161A, NR concentration 270 nM, RXRa partner concentration 90 nM)
In short: as §1

[12] = tested on: PPARg:RXRa IVT, anti-PPARg (NR concentration 270 nM, RXRa partner concentration 90 nM)
In short: as §1

[13] = tested on: PPARg DBDmut:RXRa IVT, anti-PPARg (DBD mutation: PPARg1 K132A/R137A, NR concentration 270 nM, RXRa partner concentration 90 nM)
In short: as §1

[14] = tested on: PPARg DBDmut IVT, anti-PPARg (DBD mutation: PPARg1 K132A/R137A, NR concentration 270 nM)
In short: as §1

[15] = tested on: PPARg homodimer (NR concentration 180 nM)
In short: as §1

[16] = tested on: PXR:RXRa (NR concentration 270 nM, RXRa partner concentration 90 nM)
In short: as §1

[17] = tested on: PXR homodimer (NR concentration 270 nM)
In short: as §1

[18] = tested on: RARa:RXR (NR concentration 270 nM, RXRa partner concentration 90 nM)
In short: as §1

[19] = tested on: RARa homodimer (NR concentration 270 nM)
In short: as §1

[20] = tested on: RARb:RXRa (NR concentration 270 nM, RXRa partner concentration 90 nM)
In short: as §1

Sequence | PBM binding z-score [1] | PBM binding z-score [2] | PBM binding z-score [3] | PBM binding z-score [4] | PBM binding z-score [5] | PBM binding z-score [6] | PBM binding z-score [7] | PBM binding z-score [8] | PBM binding z-score [9] | PBM binding z-score [10] | PBM binding z-score [11] | PBM binding z-score [12] | PBM binding z-score [13] | PBM binding z-score [14] | PBM binding z-score [15] | PBM binding z-score [16] | PBM binding z-score [17] | PBM binding z-score [18] | PBM binding z-score [19] | PBM binding z-score [20]
CAAACTAGGTCACGGAGGTCAAAGTCCGTGCGTA | 7.4 | 6.23 | 6.45 | 5.9 | 1.36 | 6.83 | 10.4 | 8.3 | 7.09 | 8.25 | 8.69 | 9.3 | 5.33 | 6.03 | 5.85 | 6.63 | 10.4 | 7.02 | 2.61 | 5.34
CCTACTGGGCCAAAAAGGTCATTAATGCCGATAA | 2.98 | 3.74 | 2.97 | 4.21 | 0.494 | 4.39 | 2.98 | 3.7 | 1.44 | 2.96 | 3.72 | 3.94 | 0.336 | 0.139 | 3.45 | 4.39 | 3.17 | 5.01 | 1.3 | 3.64
CCTTACGGGTCACGAGGTAATAGCACGACGAGCG | 6.82 | 4.16 | -0.00739 | 3.79 | 0.00142 | 5.93 | 7.12 | 6.63 | 3.83 | 5.54 | 4.44 | 5.5 | 3.05 | 1.21 | 4.14 | 4.07 | 0.0228 | 5.59 | 1.16 | 4.46
TCTGCTAGGTCAGTTGGTCAGATAACGAGCTGCC | 1.05 | 0.831 | -0.457 | 0.683 | 0.181 | 1.36 | 0.922 | 1.72 | 1.53 | 1.68 | 2.68 | 3.15 | 0.782 | 0.323 | 0.482 | 0.274 | -0.646 | 0.69 | -0.432 | 3.36
CGAACTAGGTCATCCAGGAGAGTGAATACATTGA | 3.98 | 2.66 | 0.805 | 1.98 | -0.132 | 4.89 | 7.72 | 6.23 | 3.86 | 5.76 | 7.67 | 8.61 | 1.76 | 0.981 | 2.19 | 1.34 | 0.448 | 2.31 | 0.76 | 3.78
CTCGAAAGGTCGTGATCAGGTGAGTATACCAAAC | 5.37 | 3.83 | 0.129 | 3.24 | 0.0388 | 4.89 | 3.12 | 3.71 | 1.2 | 2.73 | 0.796 | 1.71 | 1.37 | 0.63 | 2.1 | 3.28 | -0.0349 | 4.26 | 0.477 | 3.96
CCTATTAGTTGACCTTAAGGGCAACCGAAGCTCG | 6.12 | 4.18 | 2.42 | 4 | 1.3 | 4.75 | 1.81 | 3 | 1.29 | 2.42 | 1.43 | 2.7 | 1.27 | 0.764 | 3.46 | 4.4 | 1.93 | 5.12 | 2.39 | 3.64
ACAGACAGGTGAAGAAGGTAACTCAGGCTATCAT | 0.248 | 0.203 | -0.161 | 0.234 | -0.276 | 0.721 | 0.796 | 0.34 | 0.0156 | -0.0588 | 0.468 | 0.733 | 0.175 | 0.429 | 0.495 | 0.0318 | 0.0524 | 0.274 | 0.349 | 0.709
GCTAGTTGGTCAGTAAAAGATCACACACCGGTCG | -0.109 | -0.07 | 0.00819 | -0.18 | -0.212 | -0.194 | 0.637 | -0.0816 | -0.233 | -0.12 | 0.304 | 0.185 | -0.527 | 0.421 | 0.2 | -0.208 | -0.161 | 0.0692 | 0.555 | 0.45
CTCGAAAGGTTGTGCTCAGGTGAGTATACCAAAC | 0.895 | 0.617 | -0.192 | 0.714 | -0.313 | 1.04 | -0.0653 | 0.312 | -0.567 | 0.171 | -0.27 | -0.00807 | -0.154 | -0.108 | 0.203 | 0.645 | -0.0824 | 1.38 | 0.121 | 1.2
